{"source": "ChEMBL document CHEMBL1157539", "about": "“Thousands of chemical starting points for antimalarial lead identification” (Nature, 2010)", "format_in_all_cases": "functional", "key": {"[1]": {"system": "Plasmodium falciparum", "test": "GSK_TCMDC: Inhibition of Plasmodium falciparum 3D7 in whole red blood cells, using parasite LDH activity as an index of growth. Test compounds present at 2uM"}, "[2]": {"system": "Plasmodium falciparum", "test": "GSK_TCMDC: Inhibition of Plasmodium falciparum Dd2 in whole red blood cells, using parasite LDH activity as an index of growth. Test compounds present at 2uM"}, "[3]": {"system": "HepG2", "test": "GSK_TCMDC: Percent inhibition of human HepG2 cell line. Test compounds present at 10uM."}}, "data": [{"smiles": "O=C(Nc1ccc(OC2CCN(Cc3ccc(F)cc3)C2)c(Cl)c1)c1cccs1.O=C(O)C(F)(F)F", "note": "(stereo not drawn)", "values": [{"measurement": "Inhibition", "setting": "[1]", "value": 98, "unit": "%"}, {"measurement": "Inhibition", "setting": "[2]", "value": 97, "unit": "%"}, {"measurement": "Inhibition", "setting": "[3]", "value": 21, "unit": "%"}]}, {"smiles": "O=C(NC1CCN(CCC(NC(=O)c2ccccc2)c2ccc(Cl)c(Cl)c2)CC1)c1ccc(Cl)cc1", "note": "(stereo not drawn)", "values": [{"measurement": "Inhibition", "setting": "[1]", "value": 97, "unit": "%"}, {"measurement": "Inhibition", "setting": "[2]", "value": 36, "unit": "%"}, {"measurement": "Inhibition", "setting": "[3]", "value": 17, "unit": "%"}]}, {"smiles": "COc1ccc(CC(=O)NC(CCN2CCC3(CC2)CN(S(C)(=O)=O)c2ccccc23)c2ccc(Cl)c(Cl)c2)cc1OC", "note": "(stereo not drawn)", "values": [{"measurement": "Inhibition", "setting": "[1]", "value": 92, "unit": "%"}, {"measurement": "Inhibition", "setting": "[2]", "value": 77, "unit": "%"}, {"measurement": "Inhibition", "setting": "[3]", "value": 10, "unit": "%"}]}, {"smiles": "Cc1c(-c2cccc(CNCCc3ccc(Cl)cc3)c2)cnc(N)c1C.Cl", "values": [{"measurement": "Inhibition", "setting": "[1]", "value": 87, "unit": "%"}, {"measurement": "Inhibition", "setting": "[2]", "value": 30, "unit": "%"}, {"measurement": "Inhibition", "setting": "[3]", "value": 9, "unit": "%"}]}, {"smiles": "COc1cc(Cc2cnc(N)nc2N)ccc1OCC(=O)Nc1ccc(C)cc1", "values": [{"measurement": "Inhibition", "setting": "[1]", "value": 95, "unit": "%"}, {"measurement": "Inhibition", "setting": "[2]", "value": 18, "unit": "%"}, {"measurement": "Inhibition", "setting": "[3]", "value": 10, "unit": "%"}]}, {"smiles": "CC1CNC(c2cccc(NC(=O)Nc3cccc(C4=NC(C)CN4)c3)c2)=N1.Cl", "note": "(stereo not drawn)", "values": [{"measurement": "Inhibition", "setting": "[1]", "value": 94, "unit": "%"}, {"measurement": "Inhibition", "setting": "[2]", "value": 98, "unit": "%"}, {"measurement": "Inhibition", "setting": "[3]", "value": 7, "unit": "%"}]}, {"smiles": "CC(C)(C)c1ccc(C(=O)Nc2ccc3nc4c(c(N)c3c2)CCCC4)cc1.Cl", "values": [{"measurement": "Inhibition", "setting": "[1]", "value": 100, "unit": "%"}, {"measurement": "Inhibition", "setting": "[2]", "value": 99, "unit": "%"}, {"measurement": "Inhibition", "setting": "[3]", "value": 21, "unit": "%"}]}, {"smiles": "CCc1c(CCNCCc2cccc(CCNCCc3ccc(OC)c(OC)c3CC)c2)ccc(OC)c1OC.Cl", "values": [{"measurement": "Inhibition", "setting": "[1]", "value": 81, "unit": "%"}, {"measurement": "Inhibition", "setting": "[2]", "value": 67, "unit": "%"}, {"measurement": "Inhibition", "setting": "[3]", "value": 100, "unit": "%"}]}, {"smiles": "COc1ccc2nccc([C@@H](O)CN3CCC(NCc4cc5c(F)ccc(F)c5[nH]4)CC3)c2c1.O=C(O)C(=O)O", "values": [{"measurement": "Inhibition", "setting": "[1]", "value": 100, "unit": "%"}, {"measurement": "Inhibition", "setting": "[2]", "value": 67, "unit": "%"}, {"measurement": "Inhibition", "setting": "[3]", "value": 29, "unit": "%"}]}, {"smiles": "Cc1ccc(-c2nc(Nc3ccncc3)c3ccccc3n2)s1", "values": [{"measurement": "Inhibition", "setting": "[1]", "value": 95, "unit": "%"}, {"measurement": "Inhibition", "setting": "[2]", "value": 34, "unit": "%"}, {"measurement": "Inhibition", "setting": "[3]", "value": 6, "unit": "%"}]}, {"smiles": "O=C(/C=C/C=C/c1ccccc1)NCCCCCN1CCC(c2c[nH]c3ccccc23)CC1", "values": [{"measurement": "Inhibition", "setting": "[1]", "value": 85, "unit": "%"}, {"measurement": "Inhibition", "setting": "[2]", "value": 7, "unit": "%"}, {"measurement": "Inhibition", "setting": "[3]", "value": 28, "unit": "%"}]}]}
